# Results published in PubChem BioAssay (Tox21).
# Values joined by “and” are separate entries in the source; they are usually repeats but may differ in a detail not shown here. Equal entries are not always repeated. Inconclusive results are not listed. Where a call stands in place of a potency, no number is given. A structure can be active in one record and inactive in another. Active and inactive are the calls of the source. Calls come from the whole dose curve; as a rule, active = well fitted curve in the direction sought with a large enough effect in the repeat runs; inconclusive = weak or mixed curves; inactive = no such curve, though single readings can be large; an effect the other way counts as inactive or inconclusive.
# What was measured:
# [1] = qHTS RealTime-Glo MT Cell Viability Assay in HEK293 cells - 16 hour (AID 1224872); note: nearly all actives have a fitted effect of over 50% in size; note: potency is the fitted concentration of half-maximal effect
# Method in brief: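 HEK293 cells were seeded at 600 cells/well together with NanoLuc luciferase and cell-permeant prosubstrate, preincubated 5 h at 37 C/5% CO2, then given compound in DMSO by pintool. Luminescence from viable-cell prosubstrate reduction was read repeatedly over 40 h.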
# [2] = qHTS RealTime-Glo MT Cell Viability Assay in HepG2 cells - 8 hour (AID 1224873); note: nearly all actives have a fitted effect of over 55% in size; note: potency is the fitted concentration of half-maximal effect
# Method in brief: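 HepG2 cells (600/well) mixed with RealTime-Glo MT reagent, settled 5 h at 37 C/5% CO2 before compound addition. Nonlytic NanoLuc luminescence from viable-cell prosubstrate reduction read repeatedly during 40 h treatment at 37 C.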
# [3] = qHTS RealTime-Glo MT Cell Viability Assay in HEK293 cells - 40 hour (AID 1224874); conditions: RealTime-Glo luminescence; max response: stronger effect = lower value; note: nearly all actives have a fitted effect of over 50% in size; note: potency is the fitted concentration of half-maximal effect
# Method in brief: (§1)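 Luminescence readout at each listed time point; HEK293, 600 cells/well, RealTime-Glo MT reagent added with cells; compounds pinned (23 nL in DMSO) after 5 h at 37 C; continuous culture at 37 C.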
# [4] = A CellTox Green Cytotoxicity Assay to monitor cytotoxicity in HEK293 cells - 24 hour (AID 1224875); note: nearly all actives have a fitted effect of over 45% in size; note: potency is the fitted concentration of half-maximal effect
# Method in brief: (§2)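 Read-out: fluorescence of a cell-impermeant cyanine dye staining DNA of dead cells, proportional to cytotoxicity. HEK293, 600 cells/well with reagent, compound (23 nL DMSO) added after 5 h; reads at 0, 8, 16, 24, 32, 40 h.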
# [5] = A CellTox Green Cytotoxicity Assay to monitor cytotoxicity in HepG2 cells - 16 hour (AID 1224876); note: nearly all actives have a fitted effect of over 45% in size; note: potency is the fitted concentration of half-maximal effect
# Method in brief: (§3)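 HepG2, 600 cells/well premixed w/ CellTox Green; 5 h settle, 37 C/5% CO2; pintool cpd add (DMSO); 37 C, 40 h; fluorescence read at 0, 8, 16, 24, 32, 40 h.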
# [6] = qHTS RealTime-Glo MT Cell Viability Assay in HepG2 cells - 32 hour (AID 1224877); note: nearly all actives have a fitted effect of over 55% in size; note: potency is the fitted concentration of half-maximal effect
# Method in brief: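 HepG2 cells were seeded at 600 cells/well together with NanoLuc luciferase and a cell-permeant prosubstrate, preincubated 5 h at 37 C/5% CO2, then pin-dosed with compounds in DMSO. Nonlytic luminescence from viable cells was read at each time point.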
# [7] = A CellTox Green Cytotoxicity Assay to monitor cytotoxicity in HepG2 cells - 24 hour (AID 1224878); note: nearly all actives have a fitted effect of over 45% in size; note: potency is the fitted concentration of half-maximal effect
# Method in brief: as §3
# [8] = A CellTox Green Cytotoxicity Assay to monitor cytotoxicity in HepG2 cells - 40 hour (AID 1224879); note: nearly all actives have a fitted effect of over 40% in size; note: potency is the fitted concentration of half-maximal effect
# Method in brief: as §3
# [9] = qHTS RealTime-Glo MT Cell Viability Assay in HEK293 cells - 0 hour (AID 1224880); note: top concentration of the series differs between compounds; nearly all actives have a fitted effect of over 45% in size
# Method in brief: as §1
# [10] = A CellTox Green Cytotoxicity Assay to monitor cytotoxicity in HEK293 cells - 32 hour (AID 1224881); note: nearly all actives have a fitted effect of over 40% in size; note: potency is the fitted concentration of half-maximal effect
# Method in brief: as §2
SMILES,Potency [1],Potency [2],max response [3],Potency [4],Potency [5],Potency [6],Potency [7],Potency [8],Potency [9],Potency [10],Potency [3]
CCCC(=O)c1ccccc1,inactive,inactive,2.03% (inactive),inactive,inactive,inactive,inactive,inactive,inactive,inactive,
CCCN[C@H]1CCc2nc(N)sc2C1,inactive,inactive,-11% (inactive),inactive,inactive,,inactive,,inactive,inactive,
CCC[C@H](N[C@@H](C)C(=O)N1[C@H](C(=O)O)C[C@@H]2CCCC[C@@H]21)C(=O)OCC,inactive,inactive,4.1% (inactive) and 12.6% (inactive),inactive,,inactive,inactive,inactive,inactive,inactive,
CC(=O)C1=C(C)[C@@H]2C[C@@]3(C1)[C@H](C)CC[C@H]3C2(C)C,inactive,inactive,-1.5% (inactive) and -2.44% (inactive),inactive,inactive,,inactive,,inactive,36.2 µM (active) and inactive,
Oc1c(Cl)cc(Cl)cc1Sc1cc(Cl)cc(Cl)c1O,inactive,inactive,,,44.4 µM (active) and 43.6 µM (active) and inactive,inactive,39.5 µM (active) and 43.6 µM (active) and inactive,,inactive,49.1 µM (active) and 43.6 µM (active) and inactive,17.4 µM (active) and 22.2 µM (active) and 13.8 µM (active)
C=C(C)C1CC=C(C)C(OC(C)=O)C1 (stereo not drawn),inactive,,-4.93% (inactive) and 11% (inactive),inactive,inactive,inactive,inactive,inactive,inactive,inactive,
Nc1nc2ccccc2[nH]1,inactive,inactive,0.0562% (inactive) and 7.05% (inactive),inactive,,,inactive,,inactive,inactive,
CCCNC(C)C(=O)Nc1ccccc1C (stereo not drawn),inactive,inactive,-3.34% (inactive),inactive,,,inactive,inactive,inactive,inactive,
COC(=O)[C@H]1[C@H]2C[C@@H]3c4[nH]c5cc(OC)ccc5c4CCN3C[C@H]2C[C@@H](OC(=O)c2cc(OC)c(OC)c(OC)c2)[C@@H]1OC,4.89 µM (active) and 5.65 µM (active) and 4.77 µM (active),,,inactive,inactive,,inactive,43.6 µM (active) and 40 µM (active) and 23.9 µM (active),inactive,inactive,4.36 µM (active) and 7.98 µM (active) and 8.49 µM (active)
N[C@@H]1CONC1=O,inactive,inactive,,inactive,,inactive,,,inactive,inactive,
Cc1cc(Cc2cc(C)cc(C(C)(C)C)c2O)c(O)c(C(C)(C)C)c1,15.6 µM (active) and 17.4 µM (active),,,43.9 µM (active) and 43.6 µM (active),39.1 µM (active) and 38.9 µM (active),49.2 µM (active) and 49 µM (active),43.9 µM (active) and 43.6 µM (active),49.2 µM (active) and 43.6 µM (active),inactive,49.2 µM (active) and 43.6 µM (active),8.75 µM (active) and 15.5 µM (active)
O=C1CC2(CCCC2)CC(=O)N1CCCCN1CCN(c2ncccn2)CC1,43.6 µM (active) and inactive,,,inactive,inactive,inactive,inactive,,inactive,inactive,27.5 µM (active)
CCn1cc(C(=O)O)c(=O)c2cc(F)c(N3CCNC(C)C3)c(F)c21 (stereo not drawn),inactive,inactive,14.9% (inactive),inactive,,,inactive,inactive,inactive,inactive,
NCCCCCC(=O)O,inactive,,-0.0726% (inactive),inactive,inactive,,inactive,inactive,inactive,inactive,
CC(C)(C)NCC(O)c1cc(O)cc(O)c1 (stereo not drawn),inactive,,4.94% (inactive),inactive,inactive,inactive,inactive,,inactive,inactive,
COC(=O)/C=C/c1ccccc1,inactive,inactive,-2.16% (inactive),,inactive,inactive,inactive,,inactive,inactive and 21.9 µM (active),
CNC1(C)C2CCC(C2)C1(C)C (stereo not drawn),inactive,inactive,-3.74% (inactive),inactive,,inactive,,,inactive,inactive,
CCCCCCCCCCCCCC[P+](CCCC)(CCCC)CCCC,5.46 µM (active) and 549 nM (active),,,12.2 µM (active) and 17.4 µM (active),21.8 µM (active) and 19.5 µM (active),21.8 µM (active) and 12.3 µM (active),21.8 µM (active) and 15.5 µM (active),19.4 µM (active) and 17.4 µM (active),inactive,12.2 µM (active) and 17.4 µM (active),137 nM (active) and 174 nM (active)
CC(C)(C)NCC(O)COc1ccccc1OCC1CCCO1 (stereo not drawn),inactive,inactive,0.952% (inactive),inactive,,,inactive,,inactive,inactive,
COC(=O)c1cccc(C(=O)OC)c1,inactive,inactive,2.68% (inactive) and 4.11% (inactive),,inactive and 38.9 µM (active),,inactive and 38.9 µM (active),,inactive,inactive and 38.9 µM (active),
O=Cc1ccc(Cl)cc1,inactive,inactive,-1.8% (inactive),inactive,,,inactive,inactive,inactive,inactive,
O=C(O[C@@H]1Cc2c(O)cc(O)cc2O[C@@H]1c1cc(O)c(O)c(O)c1)c1cc(O)c(O)c(O)c1,11.9 µM (active),inactive,,inactive,,,inactive,inactive,inactive,inactive,7.48 µM (active)
CCN(CC)C(=S)SSC(=S)N(CC)CC,89.1 nM (active) and 13.4 µM (active),44.7 µM (active),,,50.1 µM (active) and inactive,89.1 nM (active),158 nM (active) and 95.2 nM (active),100 nM (active),inactive,141 nM (active) and inactive,174 nM (active) and 656 nM (active) and 13.4 µM (active)
NC(=Nc1ccccc1)Nc1ccccc1,inactive,inactive,,inactive,inactive,inactive,inactive,inactive,,inactive,
